Assay outcomes as filed in PubChem.
An excerpt weighted towards active compounds, which were near 4.2% of everything screened.
hcDAF12 agonist = H. contortus DAF-12 nuclear receptor activators, primary screen, cell-based, luminescence, HEK293, lit1-tk-luc reporter; HEK293 hcDAF-12 lit1-tk-luc reporter; 0% DMSO, 100% Δ7-dafachronic acid; activation, % at 6.8 µM; 1.4% of 370,000 active; AID 652067, 2013;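 active = activation above the mean of all tested compounds plus 3 SD, cut at about 5.5% in these data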
hgDAF-12 ag = H. glycines DAF-12 receptor agonists, primary screen, cell-based, luminescence, HEK293, GAL4 fusion, UAS-luciferase. Nuclear hormone receptor DAF-12 (Heterodera glycines), GAL4 fusion. HEK293 GAL4-hgDAF12 UAS-luciferase reporter, agonist luminescence; normalized to butyrate control. activation, % at 6.8 µM. 1.8% of 370,000 active;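 active = activation above a cutoff set at the mean of all screened compounds plus 3 SD, cut at about 10% in these data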
SMARCA2 act = SMARCA2 (BRM) function activators, primary screen, cell-based, luminescence, high throughput | activation, % at 9.1 µM | AID 652017, 2013 | 1% of 370,000 active | MG213 cells, MMTV-luciferase reporter, dexamethasone, overnight; in the data active = activation above about 7.8%
DAX1 inh = DAX1 (NR0B1) inhibitors on StAR promoter, primary screen, cell-based, luminescence, SF-1 (NR5A1), full-length DAX-1. AID 652010, 2013. inhibition, % at 6.8 µM. HEK293T StAR-luciferase reporter, SF-1/DAX-1 repression relief. 1.1% of 370,000 active;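 active = inhibition above the mean over all tested compounds plus 3 SD, cut at about 3.6% in these data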;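 note: higher inhibition means more luminescence from relief of DAX-1 repression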
ssDAF12 agonist = S. stercoralis DAF-12 nuclear receptor activators, primary screen, cell-based, luminescence, HEK293, GRIP1 co-expression, lit1-tk-luc. AID 652126, 2013. activation, % at 6.8 µM. HEK293 ssDAF-12/GRIP1 lit1-tk-luc reporter; % of 3 µM dafachronic acid response. 1% of 370,000 active;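 active = activation above the mean over all tested compounds plus 3 SD, cut at about 0.9% in these data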
Large screens that a line does not name were inactive.

COCC1CCCN(C(=O)c2ccc3oc(CCCc4ccccc4)nc3c2)C1 (stereo not drawn)	none
NC(=O)COc1ccccc1	ssDAF12 agonist 1.2
CCOc1ccc2nc(SCC(=O)c3cccs3)sc2c1	hgDAF-12 ag 12.0
C=CCN(Cc1ccc(OC)cc1OC)C(C#CCCCC)c1ccccc1 (stereo not drawn)	none (no result: SMARCA2 act, DAX1 inh)
Cc1[nH]n(-c2ccccc2)c(=O)c1C(c1cccc([N+](=O)[O-])c1)c1c(C)[nH]n(-c2ccccc2)c1=O	hcDAF12 agonist 6.7
Oc1ccc(Nc2ccnc3cc(Cl)ccc23)cc1	none
Nc1ccc(C(=O)c2cccs2)cn1	hcDAF12 agonist 5.8
COc1ccc(C(=O)NCCC2=CCCCC2)cc1OC	none
Fc1ccc2[nH]c3c(Cl)ncnc3c2c1	ssDAF12 agonist 1.0
COc1ccccc1Nc1nc(-c2cccnc2)cs1	hgDAF-12 ag 12, ssDAF12 agonist 1.2
Cc1ccc(CONC(=O)c2ccccc2Cl)cc1	none
CCN(C[C@H]1[C@@H](c2ccc(C3=CCCC3)cc2)[C@H](CO)N1C(=O)c1cccnc1)S(=O)(=O)c1ccccc1[N+](=O)[O-]	none
Cc1nc(-c2cccc(NC(=O)c3ccc(-n4nccc4C)cc3)c2)cs1	none
O=C(CSc1nnc(-c2cccnc2)n1-c1ccccc1)Nc1ccccc1	hgDAF-12 ag 12
O=C(NC1=NCCS1)Nc1ccccc1	hgDAF-12 ag 10.9
COc1ccc(/C=C2\COc3ccccc3C2=O)cc1OC	none
N#C/C(=N\Nc1ccccc1)C(=N)N1CCCCCC1	none
Cc1n[nH]c(=O)c2c(NC(=O)CSc3nn(-c4ccccc4)c(=S)s3)oc(C)c12	ssDAF12 agonist 1.1
COc1cc2c(cc1OC)-c1cc(Nc3ccc(N(C)C)cc3)nc(=O)n1CC2	SMARCA2 act 7.8
CCc1ccc2nc(NC(=O)CN3C(=O)NC4(CCCC4)C3=O)sc2c1	hgDAF-12 ag 10.9
CCOC(=S)N/C(=N\S(=O)(=O)c1ccccc1)c1ccccc1	none
CC1CC(C)CN(C(=O)c2cccc(N3C(=O)c4ccccc4C3=O)c2)C1 (stereo not drawn)	DAX1 inh 4.3
Cc1ccccc1NC(=O)NCCc1ccc(Cl)cc1	none
CCOC(=O)[C@]12CCCCC/C=C\1N(Cc1ccc(OC)cc1)C(=O)[C@H]2CC(=O)NCc1cccc2ccccc12	none
CC(C)c1ccc(NCCC(=O)c2cccs2)cc1	none
COC(=O)CCN(C1CCCCC1)S(=O)(=O)c1ccc(S(=O)(=O)N2CCCCC2)cc1	hcDAF12 agonist 5.8
S=C(Nc1ccccc1)N1CCN(C/C=C/c2ccccc2)CC1	DAX1 inh 3.6
NNC(=O)c1ccccc1OCCOc1ccccc1	ssDAF12 agonist 2.7
Cc1ccc(OCC(=O)N/N=C\c2cn(Cc3ccccc3)c3ccccc23)cc1C	ssDAF12 agonist 1.0
C/C(=N\NC(=O)COc1ccccc1-c1ccccc1)c1ccccn1	DAX1 inh 4.0
Cc1c(C(C)(C(=O)O)c2c(C)n(C)c3ccccc23)c2ccccc2n1C	hcDAF12 agonist 5.7
NC(=O)[C@@H]1CCCN1C(=O)c1ccc2nc(Cc3ccccc3F)oc2c1	none
COc1cc2oc(=O)cc(CN3CCN(c4ccccc4F)CC3)c2cc1Cl	none
CCC(C)N(C(C)CC)S(=O)(=O)c1ccc2[nH]c(=O)oc2c1 (stereo not drawn)	none
CCOc1ccc(N(CC(=O)Nc2cc(C)cc(C)c2)S(C)(=O)=O)cc1	none
FC(F)(F)c1cccc(N2CCN(C3=Nc4ccccc4Sc4ccccc43)CC2)c1	none
CCCCC[C@H](C)N1C[C@@H](COCc2ccccc2)Oc2cc(N3CCC[C@@H]3COC)ccc2S1(=O)=O	none
CCN(c1ccc(NC(=O)COC(=O)c2ccc3ccccc3n2)cc1)C(C)C	ssDAF12 agonist 0.9
O=C(Nc1ccccc1)N1c2ccccc2SC1c1ccco1 (stereo not drawn)	none
O=C(COc1ccccc1)NNc1nc2c(F)cccc2s1	none
Cc1ccc(OCc2nnc(N)s2)cc1	hgDAF-12 ag 10.6
C/C(CCc1ccc2c(c1)OCO2)=N\NC(=O)c1ccc(C)cc1C	hgDAF-12 ag 13
O=C(NC(=S)Nc1ccc(N2CCCCC2)cc1)c1cccs1	hgDAF-12 ag 12
COc1ccc(CSc2nnc3[nH]c(=O)cc(N)n23)cc1	ssDAF12 agonist 3.7
Cc1cccc(NC(=O)[C@H](NC(=O)[C@@H]2Cc3ccccc3CN2)c2ccccc2)c1	none
COc1ccc(NC(=S)NC(=O)c2ccc(Br)o2)cc1	hgDAF-12 ag 11
O=C(NCCCc1ccccc1)[C@H](CO)NC1(C(=O)NCCc2c[nH]c3ccccc23)CCCCC1	none (no result: SMARCA2 act, DAX1 inh)
C=CCN1C(=O)[C@@H](CC(=O)N2CCN(C(=O)c3ccco3)CC2)[C@]2(C(=O)OCC)CCCCC/C=C/12	none
COC(=O)[C@H](C(C)C)N(CCCc1cn(Cc2ccccc2)nn1)S(=O)(=O)c1ccccc1Br	none
Cc1cc(NC(=O)CSc2nc(C(C)C)nc3sc4c(c23)CCCC4)no1	ssDAF12 agonist 1.3
Cc1oc2cc(OCC(=O)O)ccc2c(=O)c1Oc1ccccc1	none
Oc1ccc(C=Nc2cccc3ncccc23)c(O)c1	none
COC(=O)c1cc2sccc2n1Cc1nc(-c2cccc(Cl)c2)oc1C	none
O=C(NCCc1c[nH]c2ccccc12)C(=O)NCC1OCCCN1S(=O)(=O)c1cccs1 (stereo not drawn)	ssDAF12 agonist 2.2
CC(C)c1ccc(CNNC(=O)c2ccccc2)cc1	none
CCN1CCN(CC(=O)c2c[nH]c3ccccc23)CC1	hcDAF12 agonist 5.6
CCCCNC(=O)c1nc(-c2cccs2)oc1-c1ccc(Cl)cc1	ssDAF12 agonist 0.9
Cc1cccc(NC(=O)c2cnc3n(c2=O)CCS3)c1	none
CCN(CC)C(=O)c1ncn2c1C(=O)N[C@H](C)C2	none
